Laboratory results taken from PubChem BioAssay.

Columns and labels:
[1] = system: Human papillomavirus type 1a protein E7 (residues 44-93); assay: HPV1a E7 fragment binders on microarrays, primary screen, biochemical, small-molecule microarray, residues 44-93, 635 nm fluorescence (AID 1108); conditions: small-molecule microarray binding, fluorescence 635 nm; higher = more signal;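 further: E7 fragment applied at 1 µg/mL in TBST for 1 h at 4 C; score combines spot fluorescence with its signal to noise ratio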
[2] = modulators of HCV replicon luciferase signal, primary screen, HCV replication inhibitor project, Huh7 cells, luciferase reporter (AID 1109); conditions: 48 h, higher = more signal;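 further: huh7 hepatoma cells harbouring a luciferase neomycin HCV replicon reporter; luciferase luminescence as measure of HCV replicon replication; test concentration not given here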
[3] = target: Left-right determination factor 2 (Homo sapiens) (UniProt O00292); assay: LEFTY2 binders on small-molecule microarrays, primary screen, biochemical, small-molecule microarray, 635 nm fluorescence scan (AID 1110); conditions: LEFTY2 binding, higher = more signal
[4] = target: Calmodulin-1 (Homo sapiens) (UniProt P0DP23); assay: CALM1 binders on microarrays, EGTA buffer, profiling panel, biochemical, small-molecule microarray, Cy5-labelled CALM1 (AID 1111); conditions: Cy5-CALM1 binding fluorescence, higher = more signal;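 further: labelled calmodulin applied in Tris saline Tween buffer holding calcium plus EGTA and DTT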
[5] = target: Calmodulin-1 (Homo sapiens) (UniProt P0DP23); assay: calcium-bound CALM1 binders on microarrays, profiling panel, artefact control for SMM control-protein annotation, biochemical, small-molecule microarray, Cy5-labelled CALM1, plus calcium (AID 1112); conditions: Cy5-CALM1 binding fluorescence, higher = more signal;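 further: score merges spot fluorescence with signal to noise from triplicate slides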
[6] = small-molecule microarray binders of probe aWnt5a, primary screen, biochemical, biotinylated probe, 635/667 nm fluorescence (AID 1113); conditions: higher = more signal;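 further: score merges 667 nm fluorescence intensity with signal-to-noise per printed feature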
[7] = small-molecule microarray binders of probe aShh, primary screen, biochemical, biotinylated probe, 635/667 nm fluorescence (AID 1114); conditions: higher = more signal;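 further: probe is biotin-labelled aShh protein from a stem cell growth factor screen; measures binding of labelled protein to compounds printed on the slide; score merges feature fluorescence at 667 nm with signal-to-noise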
[8] = small-molecule microarray binders of probe aNog, primary screen, biochemical, biotinylated probe, 635/667 nm fluorescence (AID 1115); conditions: higher = more signal;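 further: probe is biotinylated aNog protein used at 0.15 µg/mL for 1 h at 4 C; z-score combines 667 nm fluorescence of each spot with its signal to noise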
[9] = target: Torsin-1A-interacting protein 1 (Homo sapiens) (UniProt Q5JTV8); assay: LAP1 binders from COS7 cell lysate, primary screen, small-molecule microarray, 635/667 nm fluorescence (AID 1116); conditions: COS7-hLAP1 lysate binding, 635 nm fluorescence, higher = more signal
[10] = target: Alpha-bungarotoxin (Bungarus multicinctus) (UniProt P60615); assay: alpha-bungarotoxin binders on microarray, profiling panel, artefact control for SMM control protein annotation, biochemical, small-molecule microarray, Alexa647 label, 635/667 nm fluorescence (AID 1117); conditions: alpha-BTX-A647 binding fluorescence, higher = more signal
Sequence of Alpha-bungarotoxin (Bungarus multicinctus) (P60615 whole entry, looked up): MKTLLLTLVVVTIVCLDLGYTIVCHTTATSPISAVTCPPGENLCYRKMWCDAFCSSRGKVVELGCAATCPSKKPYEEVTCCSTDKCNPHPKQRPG

Sequence of Torsin-1A-interacting protein 1 (Homo sapiens) (Q5JTV8 whole entry, looked up): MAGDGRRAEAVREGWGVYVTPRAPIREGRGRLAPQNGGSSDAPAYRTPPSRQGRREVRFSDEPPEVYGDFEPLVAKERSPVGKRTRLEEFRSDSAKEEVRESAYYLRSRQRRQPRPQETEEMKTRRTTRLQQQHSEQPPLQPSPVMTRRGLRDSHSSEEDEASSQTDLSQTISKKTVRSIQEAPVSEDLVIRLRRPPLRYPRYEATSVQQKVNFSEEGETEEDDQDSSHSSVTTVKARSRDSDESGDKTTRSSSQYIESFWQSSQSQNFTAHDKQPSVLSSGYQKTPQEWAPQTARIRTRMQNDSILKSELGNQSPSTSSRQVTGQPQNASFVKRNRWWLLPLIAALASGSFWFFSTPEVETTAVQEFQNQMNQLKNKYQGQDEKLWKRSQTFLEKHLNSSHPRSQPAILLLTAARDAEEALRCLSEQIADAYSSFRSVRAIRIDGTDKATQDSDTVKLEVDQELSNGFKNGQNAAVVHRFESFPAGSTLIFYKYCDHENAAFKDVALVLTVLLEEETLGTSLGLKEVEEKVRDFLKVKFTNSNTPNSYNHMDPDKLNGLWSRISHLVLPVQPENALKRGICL
Sequence of Left-right determination factor 2 (Homo sapiens) (O00292 whole entry, looked up): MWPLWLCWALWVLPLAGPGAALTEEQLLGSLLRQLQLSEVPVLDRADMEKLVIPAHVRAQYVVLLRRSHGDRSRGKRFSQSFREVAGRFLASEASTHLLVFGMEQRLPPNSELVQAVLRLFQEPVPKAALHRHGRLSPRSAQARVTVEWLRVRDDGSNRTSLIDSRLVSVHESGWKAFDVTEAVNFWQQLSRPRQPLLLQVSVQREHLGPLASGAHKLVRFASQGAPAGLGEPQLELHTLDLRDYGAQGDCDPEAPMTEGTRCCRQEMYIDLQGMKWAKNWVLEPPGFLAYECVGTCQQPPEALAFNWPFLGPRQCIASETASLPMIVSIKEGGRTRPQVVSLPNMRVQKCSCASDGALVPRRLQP

Row | SMILES | composite z-score [1] | z-score [2] | composite z-score [3] | composite z-score [4] | composite z-score [5] | composite z-score [6] | composite z-score [7] | composite z-score [8] | composite z-score [9] | composite z-score [10]
1 | O=C(c1ccccc1)N1Cc2ccccc2C[C@@]2(COC(c3ccc(OCCCO)cc3)=N2)C1=O | 1.4 | -1.25 | 0.252 | 1.32 | 0.566 | -0.0512 | 0.184 | -0.486 | 1.31 | 1.83
2 | [N-]=[N+]=NCc1ccccc1[C@@H]1OC(c2ccc(OCCCO)cc2)=N[C@]1(Cc1ccccc1)C(N)=O | 1.45 | -1.3 | -0.33 | 2.2 | 1.02 | -0.0286 | 0.365 | 1.14 | -0.402 | 2.14
3 | CC(C)C(=C=CC[C@@H](O)c1ccc(OCCO)cc1)C[C@@H](O)COCc1ccccc1 | 0.702 | -0.453 | 0.164 | -0.774 | -0.918 | 0.505 | -0.0553 | 0.526 | 1.51 | 0.119
4 | COc1cc2c(cc1OC)CN(C(=O)[C@@H]1[C@H]3C(=O)O[C@H](c4ccccc4)[C@H](c4ccccc4)N3[C@H](c3ccc(O)cc3)[C@@]13C(=O)Nc1ccccc13)CC2 | 1.39 | -1.74 | 0.0147 | 0.457 | 0.603 | -0.154 | -0.167 | -0.321 | 0.688 | 1.74
5 | CC(C)c1ccc(NN2C(C(O)c3ccc(B(O)O)cc3)C=CC3C(=O)N(c4ccccc4)C(=O)C32)cc1 (stereo not given) | 1.25 | 4.39 | -0.355 | 2.02 | 1.08 | 0.0324 | -0.0362 | 2.19 | 2.08 | 1.27
6 | O=C1O[C@@H](c2ccccc2)[C@@H](c2ccccc2)N2[C@@H](c3ccccc3OCCO)[C@]3(C(=O)Nc4ccccc43)[C@@H](C(=O)Nc3nc4ccccc4s3)[C@H]12 | 1.45 | -3.25 | 0.108 | 1.41 | 0.494 | -0.0621 | 0.206 | 1.96 | 0.618 | 1.56
7 | COc1cc2c(cc1O)C(c1cccs1)N(C)CC2 (stereo not given) | -1.61 | 0.159 | -0.496 | -0.705 | 0.423 | -0.126 | -0.2 | -0.215 | -0.205 | -0.759
8 | NCCCCCCNC(=O)[C@@H]1C[C@@H]2C(=O)NCC(=O)N2[C@@H]1c1ccc(O)cc1 | 1.29 | 0.279 | 1.14 | 0.584 | -0.0301 | -0.142 | 0.0469 | -0.566 | 0.715 | 1.41
9 | NC(=O)NCC#Cc1ccc2c(c1)[C@]1(C(=O)N2)[C@H](C(=O)Nc2nc3ccccc3s2)[C@H]2C(=O)O[C@H](c3ccccc3)[C@H](c3ccccc3)N2[C@@H]1c1ccccc1OCCO | 1.4 | -1.33 | 0.235 | 1.23 | 0.579 | 0.312 | -0.0773 | 2.12 | -0.638 | 2.74
10 | CC(CO)N1C(=O)[C@@H]2C3C(=O)OCCC/C=C\[C@H]3OC23C=CCN(C(C)(C)C)C(=O)[C@@H]13 (stereo not given in full) | -0.898 | 0.367 | -0.0466 | -0.565 | -0.769 | -0.192 | 0.108 | -0.147 | 0.859 | 0.149
11 | O=C(c1ccccc1)N1C(=O)[C@@]2(Cc3ccccc31)N=C(c1ccc(OCCCO)cc1)O[C@H]2c1ccccc1 | 1.03 | -2.77 | 0.643 | 0.661 | -0.502 | 0.0919 | -0.369 | 1.57 | 1.61 | 0.902
12 | O=C1C2C=CC(C(O)c3cc(C(F)(F)F)cc(C(F)(F)F)c3)N(n3cnnc3)C2C(=O)N1Cc1ccccc1 (stereo not given) | 1.11 | -0.418 | -0.63 | 0.538 | -0.374 | -0.0161 | 0.14 | 0.705 | -0.133 | -0.0735
13 | O=C1O[C@@H](c2ccccc2)[C@@H](c2ccccc2)N2[C@@H](c3ccccc3OCCO)[C@]3(C(=O)Nc4ccc(C#CC5=CCCCC5)cc43)[C@@H](C(=O)N3CCCCCCC3)[C@H]12 | 1.52 | -3.29 | 1.74 | 3.02 | 1.72 | 1.4 | 3.21 | 3.35 | 5.37 | 3.65
14 | C=C(CCCC)/C(=C/C[C@@H](OC(=O)c1ccncc1)c1ccc(OCCO)cc1)c1cc(C(=O)OC)ccc1OC | 1.41 | -1.91 | -0.0304 | 0.168 | -0.959 | -0.166 | -0.138 | -0.144 | 0.883 | 0.311
15 | COc1ccccc1CN1C(=O)c2ccccc2[C@@H](C(=O)NC2CC2)[C@@H]1c1ccc(CO)cc1 | 0.0772 | -1.3 | 0.57 | 0.522 | -0.779 | -0.0512 | 0.257 | -0.519 | 0.0469 | 1.3
16 | COc1cc(NN2C(C(O)c3ccco3)C=CC3C(=O)N(c4ccccc4)C(=O)C32)cc(OC)c1OC (stereo not given) | -0.271 | -0.937 | -0.198 | -0.3 | -0.657 | -0.213 | -0.29 | 0.133 | 1.05 | 0.425
17 | COC(=O)[C@@]1(Cc2ccc(OC)cc2)[C@H]2c3cc(C(=O)N(C)C)n(Cc4ccc(S(C)(=O)=O)cc4)c3C[C@H]2CN1C(=O)c1ccccc1 | 1.41 | -1.63 | -0.0612 | 1.36 | 0.798 | -0.242 | -0.405 | -0.21 | 1.28 | -0.0416
